# Experimental data: PubChem BioAssay (NCI)
# About 79,000 compounds went through this panel and 15% of them were active in at least one assay; those are over-represented in the sample as a whole. Activity calls are given as the source filed them. Rule as the data show it: active = growth inhibition above about 70%; inactive = the rest.
# Test: NCI Yeast Anticancer Drug Screen. Data for the mlh1 strain (AID 171);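 also: 0% = growth of vehicle-treated control cultures of the same strain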
# Details: S. cerevisiae mlh1 strain growth inhibition; at 1.2 µM; stronger effect = higher value
# How it was run: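 Vehicle-normalised growth inhibition of a repair- or checkpoint-altered yeast strain following compound treatment.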
row,SMILES,growth inhibition
1,C[N+](C)([O-])CCCNc1c2ccccc2nc2cccc([N+](=O)[O-])c12,14% (inactive)
2,O=C(c1cc(=O)c2ccc(O)cc2o1)c1ccc(Cl)cc1Cl,-19% (inactive)
3,CCCNC(=O)OCc1c(COC(=O)NCCC)c(-c2ccc(Cl)c(Cl)c2)n2c1CCC2,-9% (inactive)
4,O=C(Cc1ccccc1)NN1C(=O)C(Cl)C1c1cc(Br)cc(Br)c1O (stereo not drawn),-3% (inactive)
5,CCOC(=O)C(Cc1c2ccccc2cc2ccccc12)(NC(C)=O)C(=O)OCC,0% (inactive)
6,O=[N+]([O-])/C=C/c1cc2ccc3ccccc3c2[nH]1,25% (inactive)
7,Fc1ccc(Nc2ccc3ccccc3c2)cc1,0% (inactive)
8,O=S1(=O)CCC2=CC(C(F)(F)F)=CC(C(F)(F)F)=CN21,27% (inactive)
9,O=C(Cc1ccccc1)NNc1nc(NNC(=O)c2ccncc2)nc(Nc2ccc([N+](=O)[O-])cc2)n1,-3% (inactive)
10,CCCCS/C(=C(/C#N)C(N)=O)c1cc2c([nH]1)CCCC2,-13% (inactive)
11,CCOC(=O)/C(=C\c1cccc(C)c1)C(C)=O,13% (inactive)
12,NC(=S)N/N=C1\c2ccccc2CCC1CCC1(O)CCc2ccccc2C1=O (stereo not drawn),14% (inactive)
13,Cc1cccc2c(Cl)c3cccc(C)c3nc12,-3% (inactive)
14,CC(C)OC(=O)NNc1c(Cl)cc(Cl)cc1Cl,-2% (inactive)
15,Nc1ccc2c(c1)C(=O)c1c(F)cccc1-2,7% (inactive)
16,N#CSCC1COc2ccccc2O1 (stereo not drawn),-51% (inactive)
17,Cc1ccc(S(=O)(=O)NC(=O)C2C(=O)CC3(CCCCC3)CC2=O)cc1,-2% (inactive)
18,CC1=NN(C(=O)c2ccccc2O)C(=O)/C1=C/c1ccco1,12% (inactive)

# Same assay, conditions: S. cerevisiae mlh1 strain growth inhibition; at 3.7 µM; stronger effect = higher value
row,SMILES,growth inhibition
1,CC(CN(C)C)C(=O)/C=C/c1ccc(Cl)c(Cl)c1 (stereo not drawn),6% (inactive)
2,CCCCCCNCCCNc1c2cc(OC)ccc2nc2cccc([N+](=O)[O-])c12,2% (inactive)
3,NC(=S)N1N=C2c3ccccc3CC[C@H]2[C@@H]1c1ccc(Cl)cc1,2% (inactive)
4,C/C(=N/NC(=S)Nc1ccccc1C)c1ccccn1,-7% (inactive)
5,O=C1/C(=C/c2ccc(Cl)c(Cl)c2)CNC/C1=C\c1ccc(Cl)c(Cl)c1,13% (inactive)
6,CC(C)OP(=O)(OC(C)C)C(=NCCO)NNc1ccc([N+](=O)[O-])cc1,-22% (inactive)
7,N#CCC(=O)N/N=C(\c1ccccc1)C(c1ccccc1)C1(O)C(=O)Nc2c(Cl)ccc(Cl)c21 (stereo not drawn),-1% (inactive)
8,CC(C)(CN1CCCCC1)C(=O)CC(SCCS(=O)(=O)O)c1ccccc1 (stereo not drawn),2% (inactive)
9,COC1=CCC23C(=O)C=CC(=O)C2(C1)C(=O)c1ccccc1C3=O (stereo not drawn),-25% (inactive)
10,CCCCN(CCCC)c1ccc(N=Nc2ccc(S(=O)(=O)O)cc2)cc1,18% (inactive)
11,c1ccc2nc3c(nc2c1)sc1ccccc13,3% (inactive)
12,O=C1c2ccccc2-c2ccc(N=Cc3ccccc3)cc21,-8% (inactive)
13,CNC(=S)N/N=C(/C)CCC/C(C)=N/NC(=S)NC,34% (inactive)
14,Nc1ccc(/C=C/c2ccc3cccnc3c2)cc1,-1% (inactive)
15,COc1ccc2c3c1OC(C)C31CC(=O)CCC1CC2 (stereo not drawn),-2% (inactive)
16,CCOC(=O)Nc1ccc(C)c(NC(=O)OCC)c1,8% (inactive)
17,CCN(CC)CCNc1ccc2nc(C)n3c4ccc(OC)cc4c(=O)c1c23,27% (inactive)
18,C[N+](C)([O-])CCCNc1c2ccccc2nc2cccc([N+](=O)[O-])c12,22% (inactive)

row,SMILES,growth inhibition
1,O=C(c1cc(=O)c2ccc(O)cc2o1)c1ccc(Cl)cc1Cl,-7% (inactive)
2,CCCNC(=O)OCc1c(COC(=O)NCCC)c(-c2ccc(Cl)c(Cl)c2)n2c1CCC2,-9% (inactive)
3,O=C(Cc1ccccc1)NN1C(=O)C(Cl)C1c1cc(Br)cc(Br)c1O (stereo not drawn),8% (inactive)
4,CCOC(=O)C(Cc1c2ccccc2cc2ccccc12)(NC(C)=O)C(=O)OCC,0% (inactive)
5,O=[N+]([O-])/C=C/c1cc2ccc3ccccc3c2[nH]1,50% (inactive)
6,Fc1ccc(Nc2ccc3ccccc3c2)cc1,0% (inactive)
7,O=S1(=O)CCC2=CC(C(F)(F)F)=CC(C(F)(F)F)=CN21,36% (inactive)
8,O=C(Cc1ccccc1)NNc1nc(NNC(=O)c2ccncc2)nc(Nc2ccc([N+](=O)[O-])cc2)n1,8% (inactive)
9,CCCCS/C(=C(/C#N)C(N)=O)c1cc2c([nH]1)CCCC2,-19% (inactive)
10,CCOC(=O)/C(=C\c1cccc(C)c1)C(C)=O,18% (inactive)
11,NC(=S)N/N=C1\c2ccccc2CCC1CCC1(O)CCc2ccccc2C1=O (stereo not drawn),14% (inactive)
12,Cc1cccc2c(Cl)c3cccc(C)c3nc12,-2% (inactive)
13,CC(C)OC(=O)NNc1c(Cl)cc(Cl)cc1Cl,-1% (inactive)
14,Nc1ccc2c(c1)C(=O)c1c(F)cccc1-2,-4% (inactive)
15,N#CSCC1COc2ccccc2O1 (stereo not drawn),-37% (inactive)
16,Cc1ccc(S(=O)(=O)NC(=O)C2C(=O)CC3(CCCCC3)CC2=O)cc1,-11% (inactive)
17,CC1=NN(C(=O)c2ccccc2O)C(=O)/C1=C/c1ccco1,32% (inactive)
